# Compound activity as filed in PubChem BioAssay.
# Sampled rows, rich in hits. Any-hit rate of the full collection: about 3.6%.
# mHTT-CaM PPI inh – inhibitors of human mutant huntingtin-calmodulin interaction. AlphaScreen His-mHTT/GST-CaM binding, luminescence. hit rate 3.6% among 190,000. inhibition, % at 15 µM. P42858. AID 1671202;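 also: 0% = both proteins with DMSO and 100% = one protein alone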
# Pf apPOL inh – Pf-apPOL DNA polymerase inhibition; inhibition, % at 10 µM; Recombinant Pf-apPOL, molecular beacon fluorescence, 1.5 h; AID 1794808; hit rate 0.25% among 210,000
# * marks the source's active call; other numbers are inactive results; / = no result given; ! = not active in a repeat. Rule as the data show it: active = inhibition above about 50%; inactive = the rest.
SMILES,mHTT-CaM PPI inh,Pf apPOL inh
COc1cc(Cl)c(C)cc1NC(=O)C1c2ccccc2C(=O)N2CCc3ccccc3C12 (configuration not stated),54.0*,-5.1
Cc1ccccc1OCC(=O)N1CCN(c2nc(CN3CCC(C)CC3)cs2)CC1,0.4,-3.3
Cn1nc(C(=O)NCc2ccccc2)c2c1CCN(C(=O)c1cccs1)C2,3.9,-13.5
O=C(CN1C(=O)c2ccccc2C1=O)Nc1cnc(-c2ccccc2)s1,4.4,-9.7
COc1ccc(CN2C[C@]3(CO)OC(CO)C[C@@H]3S2(=O)=O)cc1 (some centres not stated),-5.6,-6.5
CCOc1cccc2c1OC1(CCCCC1)N1N=C(c3cccs3)CC21 (configuration not stated),22.0,-20.7
Cc1ccccc1NC(=O)C1CCN(C(=O)c2ccccc2C)CC1,-13.9,-13.6
O=C1C(=Cc2c[nH]c3ccccc23)C(=O)c2ccccc21,57.0*!,-0.1
C=CCn1c2ccccc2c2nnc(SCC(=O)Nc3ccc(Br)cn3)nc21,0.0,-3.2
CSc1ccc(N2CC(c3nnc(NC(=O)c4cccc(Cl)c4)o3)CC2=O)cc1 (configuration not stated),53.3*,-1.1
CC(Nc1c2ccccc2nc2ccccc12)C(=O)NC(CC(N)=O)C(=O)O (configuration not stated),1.0,1.6
CCc1ccc(NC(=O)N2CCn3cccc3C2Cc2ccccc2)cc1 (configuration not stated),18.0,-1.9
O=C(c1ccccc1Br)N1N=C2CCCCCC2C1(O)C(F)(F)F (configuration not stated),-4.0,-0.3
O=C(NCCCN1CCCC1)C1CN(C(=O)c2cccs2)CC12CCCCC2 (configuration not stated),7.0,-1.8
O=C(Nc1ccc(F)cc1)N1CCC(n2c(-c3ccoc3)nc3cccnc32)C1 (configuration not stated),-1.6,-1.8
Cc1nc(C(=O)NCCc2ccc(F)cc2)c(C)n1C1CCN(C)CC1,8.1,-10.7
O=C1C(Nc2ccc(Br)cc2)=C(N2CCCCC2)C(=O)c2ccccc21,95.4*,10.8
COCC(=O)N1CCc2c(c(C(=O)NCc3ccccc3)nn2C)C1,18.7,2.2
O=C(NC1CCCc2ccccc21)C1CCN(S(=O)(=O)N2CCCCCC2)CC1 (configuration not stated),-3.0,-5.9
Cc1nc(NC(=O)c2cccnc2)sc1C(=O)N(C)C,-3.4,1.9
COc1cccc(CN2CCc3c(cc(C(=O)Nc4ccccc4)n3C)C2)c1,58.6*,-0.2
CCc1nc(N)n(CC(=O)N2CCCc3ccccc32)c(=O)c1C,-11.2,-1.9
O=C(CN1C(=O)CSc2ccccc21)NCc1ccccn1,24.0,-19.9
O=C(CCCc1ccccc1)N1CCCn2nc(-c3cccs3)cc2C1,-3.7,-8.2
Nc1cc(Oc2ccc(O)c(N)c2)ccc1O,90.2*,2.8
SMILES,mHTT-CaM PPI inh,Pf apPOL inh
COc1ccc(C2=C(Nc3ccc(C(N)=O)cc3)c3ccccc3C2=O)cc1,38.0,-0.8
CC(=O)Nc1cc(C(=O)NCc2ccccc2Br)c2ccc(C)nc2c1,54.8*,33.2
COc1ccc(NC(=O)c2ccc(C(C)C)cc2)c([N+](=O)[O-])c1,18.0,-5.2
Cc1cc(C)cc(NC(=O)CSc2cn(CCNC(=O)c3ccc(F)cc3)c3ccccc23)c1,78.0*,4.5
O=C1NC(=O)C(=Cc2cccn2-c2ccccc2)C(=O)N1,7.0,0.5
CN(C)c1cccc(C(=O)N2CCc3c(c(C(=O)NCc4ccccc4)nn3C)C2)c1,50.5*,-5.4
CCC(=O)N1CCN(c2nc(C)nc(C)c2Cc2ccc(Cl)cc2Cl)CC1,51.9*,4.2
N#C/C(=C\c1ccc(O)c(Br)c1)c1nc(-c2cccc([N+](=O)[O-])c2)cs1,7.0,-1.3
CCc1nnc(NC(=O)CSc2nnc(-c3ccco3)c(-c3ccco3)n2)s1,65.0*,4.6
Cc1ccsc1CN(Cc1sccc1C)CC(C)O (configuration not stated),-7.8,/
COc1ccc(C2C(C(=O)Nc3cc(C)ccc3OC)CCC(=O)N2c2ccc(OC)cc2)cc1 (configuration not stated),56.0*,-4.8
CC(C)NC(=O)c1coc(CN2CCN(c3ccc(F)cc3)CC2)n1,-0.9,-3.3
Cc1ccccc1NC(=O)N1CCC2(CC1)Nc1cc(F)ccc1-n1cccc12,34.9,-4.6
Cc1ccc(C2=NC(C(C)C)NC(c3cc(Br)ccc3O)C2)cc1 (configuration not stated),27.0,-2.7
O=S(=O)(c1ccccc1)c1nc(Cc2ccccc2)oc1N1CCCCCC1,23.0,68.0*
O=C(c1ccccc1Br)N1CCC(c2cnn(-c3ccccc3)c2)CC1,-2.7,-5.7
N#Cc1c(SCC(=O)C23CC4CC(CC(C4)C2)C3)sc2c(O)cc(=O)[nH]c12,0.6,/
Cc1occc1C(=O)Nc1ccc(I)cc1C(=O)O,59.8*,10.5
COc1cc(OC)cc(C2=Cc3ccc(OC)cc3C(CC(C)=O)N2c2ccc(-c3cncnc3)cc2)c1 (configuration not stated),37.2,-4.1
CC(C)CN1CCc2nc(N3CCOCC3)nc(Oc3ccccc3F)c2C1,22.3,-0.3
CCOC(=O)c1cn(C2CN(S(=O)(=O)Cc3ccccc3)C2)nn1,-6.2,-1.5
CCOc1ccc(NC(=O)C(C)Sc2nnc(C(c3ccccc3)c3ccccc3)n2C)cc1 (configuration not stated),12.2,82.3*
CN(C)c1ccc(C(=O)Nc2ccc(O)c3c(=O)cc(-c4ccccc4Cl)oc23)cc1,54.1*,1.9
COc1cc(OC)c2c(-c3ccccc3)cc(=O)oc2c1C(CCN1CCCC(C)C1)c1ccc2c(c1)OCO2 (configuration not stated),100.2*,-12.0
O=C(Nc1nc(-c2ccccn2)cs1)c1ccc(S(=O)(=O)N2CCc3ccccc32)cc1,97.0*,2.3
SMILES,mHTT-CaM PPI inh,Pf apPOL inh
CCOc1ccc(C=C2Oc3cc(OCC(C)=O)ccc3C2=O)cc1,11.3,15.8
CC1C(=O)N(Cc2cn(CC3CCCCC3)nn2)CCS(=O)(=O)N1Cc1ccc(-c2ccncc2)cc1 (configuration not stated),40.2,10.0
CCC(Cn1ccnc1)[N+](=O)[O-] (configuration not stated),-0.3,/
CC1(C)CC(=O)C2=C(C1)Nc1ncnn1C2c1ccccc1 (configuration not stated),-2.0,0.0
COc1cc(/C=C2\SC(=O)N(c3ccccc3)C2=O)cc(Br)c1O,8.0,-6.2
Cc1ccc(C2C(C#N)=C(N)Oc3c2ccc2cccnc32)cc1 (configuration not stated),58.3*,-5.0
O=C(COc1ccc2c(c1)OCO2)NCCOc1ccc(-c2ccccn2)nn1,100.3*,-8.1
COc1ccc([C@H]2C=C3CNS(=O)(=O)[C@H]3C[C@H]2OC(=O)c2cccs2)cc1,11.9,-6.7
CCN(CCCNC(=O)Cc1cn(C)c2ccccc12)c1cccc(C)c1,71.0*,-5.2
COc1cccc(CN2CCc3c(cc(C(=O)NCc4ccc(F)cc4)n3C)C2)c1,53.9*,-3.5
Cc1ccc(S(=O)(=O)Nc2ccc(Cl)cc2)cc1[N+](=O)[O-],8.7,-0.6
CCOC(=O)N1CCN(C(=O)C2CCN(Cc3ccc(OC)cc3)CC2)CC1,14.8,-4.3
CCCC(=O)N1CCc2c(c(COCc3ccc(C)cc3)nn2C)C1,3.3,-5.8
O=C(c1ccccc1)N1CCC(n2c(-c3ccco3)nc3cccnc32)C1 (configuration not stated),6.8,-4.1
COc1ccc(OC)c(NC(=O)c2ccc(Cl)cc2)c1,-5.5,-3.4
COc1ccc2oc(C)c(C(C)=O)c2c1,-6.6,97.8*
